{
  "source": "PubChem BioAssay AID2479",
  "about": "(National Center for Advancing Translational Sciences (NCATS), 2010)",
  "note": "Inconclusive results are not listed. Calls of active or inactive are those of the source. The call rests on the fitted dose curve.",
  "data": [
    {"target": "Thyroid hormone receptor beta (Homo sapiens) (UniProt P10828)", "sequence (P10828 whole entry, looked up)": "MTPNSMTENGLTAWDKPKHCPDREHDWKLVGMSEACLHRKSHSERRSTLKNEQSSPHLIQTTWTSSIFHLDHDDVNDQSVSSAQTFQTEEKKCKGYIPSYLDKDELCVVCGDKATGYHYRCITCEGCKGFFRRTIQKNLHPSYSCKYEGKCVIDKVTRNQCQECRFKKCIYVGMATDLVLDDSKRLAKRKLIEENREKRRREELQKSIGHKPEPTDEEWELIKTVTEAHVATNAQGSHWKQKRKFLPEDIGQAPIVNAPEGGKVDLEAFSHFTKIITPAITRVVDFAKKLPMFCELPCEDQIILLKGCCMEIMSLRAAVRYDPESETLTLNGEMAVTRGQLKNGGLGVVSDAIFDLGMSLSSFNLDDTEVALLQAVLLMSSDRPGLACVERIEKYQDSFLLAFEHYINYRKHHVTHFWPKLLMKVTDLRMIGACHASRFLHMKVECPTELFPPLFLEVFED", "experiment": "Gene Reporter Secondary Assay for Inhibitors of the Interaction of Thyroid Hormone Receptor and Steroid Receptor Coregulator 2 in a Thyroid Receptor Assay", "settings": "WRO cells TRb DR4-TRE luciferase reporter, T3, 20 h", "source_text": "NIH Molecular Libraries Probe Production Network [MLPCN] NIH Chemical Genomics Center [NCGC] MLPCN Grant: DK058080 Assay Provider: R. Kip Guy, St. Jude Children's Research Hospital NCGC Assay Overview: Thyroid receptor (TR) regulates many homeostatic processes including basal metabolism, cardiovascular function, body weight, and lipid trafficking. TR modulators are potential therapeutics for obesity and hyperlipidemias but current thyroid analogs have undesirable side effects, particularly cardiac stimulation. This secondary assay characterized compounds identified in the qHTS for Inhibitors of the Interaction of Thyroid Hormone Receptor and Steroid Receptor Coregulator 2 (PubChem AID 1485). The human follicular thyroid carcinoma cell line WRO (kindly provided by Dr. M. D. Ringel) stably expresses TRb and a luciferase reporter gene fused to TR response element. The addition of T3 ligand elevates expression of the TRE luciferase reporter (DR4-TRE-luc).\nNCGC Assay Protocol Summary: Cells were maintained in RPMI 1640 culture medium supplemented with 10% heat-inactivated FBS, 0.33 mg/ml hygromycin, 0.33 mg/ml geneticin, 50 units/ml penicillin, 50 ug/ml streptomycin. Cells were harvested and resuspended at 330,000 cells/ml in assay medium (50% DMEM 50% F-12 medium without Phenol-Red (Cellgro #16-405-CV), L-glutamine, 10% heat inactivated and charcoal treated FBS, 100 uM non-essential amino acid, 50 units/ml penicillin, 50 ug/ml streptomycin). Cells were dispensed at 8,000 cells/25 ul/well into 384 well plates (Corning 3917) and incubated 12 hr at 37 C and 5% CO2. Following transfer of 130 nL compound (ranging from 0.2 to 52 uM) and T3 (100 nM final concentration), the plates were incubated 20 hr incubation at 37 C and 5% CO2. Plates were then equilibrated at ambient temperature for 30 min, 25 ul of Bright-Glo (Promega) was added and luminescence was detected by an EnVision (PerkinElmer).", "values": [
      {"compound": "O=C(COC(=O)c1cccc([N+](=O)[O-])c1)NC1C2CC3CC(C2)CC1C3", "note": "(centres undefined)", "outcome": "inactive"},
      {"compound": "CC(=O)c1cccc(NC(=O)C(C)OC(=O)c2ccc(S(C)(=O)=O)c([N+](=O)[O-])c2)c1", "note": "(centres undefined)", "Potency": "14.9 µM (active)"},
      {"compound": "CC(=O)Nc1cccc(C(=O)OCC(=O)NC(=O)C2CCCCC2)c1", "outcome": "inactive"},
      {"compound": "CS(=O)(=O)c1ccc(C(=O)OCC(=O)N2CCCC2)cc1[N+](=O)[O-]", "Potency": "17.7 µM (active)"},
      {"compound": "O=C(COC(=O)c1ccc(Cl)c([N+](=O)[O-])c1)NC1C2CC3CC(C2)CC1C3", "note": "(centres undefined)", "outcome": "inactive"},
      {"compound": "O=C(COC(=O)c1cccc([N+](=O)[O-])c1Cl)NC1C2CC3CC(C2)CC1C3", "note": "(centres undefined)", "outcome": "inactive"},
      {"compound": "O=C(COC(=O)c1cc([N+](=O)[O-])ccc1F)NC1C2CC3CC(C2)CC1C3", "note": "(centres undefined)", "outcome": "inactive"},
      {"compound": "CS(=O)(=O)c1ccc(C(=O)OCC(=O)NCC2CCCO2)cc1[N+](=O)[O-]", "note": "(centres undefined)", "Potency": "15.2 µM (active)"},
      {"compound": "O=C(COC(=O)c1ccc(F)c([N+](=O)[O-])c1)NC1C2CC3CC(C2)CC1C3", "note": "(centres undefined)", "outcome": "inactive"},
      {"compound": "C[S+](=O)([O-])c1ccc(C(=O)OCC(=O)NC2C3CC4CC(C3)CC2C4)cc1", "note": "(centres undefined)", "outcome": "inactive"},
      {"compound": "CS(=O)(=O)c1ccc(C(=O)OCC(=O)N2CCOCC2)cc1[N+](=O)[O-]", "Potency": "23 µM (active)"},
      {"compound": "CC1(C)C2CCC1(C)C(NC(=O)COC(=O)c1ccc(S(C)(=O)=O)c([N+](=O)[O-])c1)C2", "note": "(centres undefined)", "Potency": "12.9 µM (active)"},
      {"compound": "CS(=O)(=O)c1ccc(C(=O)OCC(=O)N2CCc3ccccc32)cc1[N+](=O)[O-]", "Potency": "18.6 µM (active)"},
      {"compound": "CC1CCCCN1C(=O)COC(=O)c1ccc(S(C)(=O)=O)c([N+](=O)[O-])c1", "note": "(centres undefined)", "Potency": "12.6 µM (active)"},
      {"compound": "CS(=O)(=O)c1ccc(C(=O)OCC(=O)N2CC(=O)Nc3ccccc32)cc1[N+](=O)[O-]", "Potency": "15.8 µM (active)"},
      {"compound": "CS(=O)(=O)c1ccc(C(=O)OCC(=O)Nc2cc(C(F)(F)F)ccc2Cl)cc1[N+](=O)[O-]", "Potency": "22.7 µM (active)"},
      {"compound": "CS(=O)(=O)c1ccc(-c2nnc(-c3ccccc3)s2)cc1[N+](=O)[O-]", "Potency": "11.1 µM (active)"},
      {"compound": "C[S+](=O)([O-])c1ccc(C(=O)OCC(=O)N2CCN([S+](C)(=O)[O-])CC2)cc1[N+](=O)[O-]", "outcome": "inactive"},
      {"compound": "CCN1CCN(C(=O)COC(=O)c2ccc(S(C)(=O)=O)c([N+](=O)[O-])c2)CC1C", "note": "(centres undefined)", "Potency": "26.3 µM (active)"},
      {"compound": "CS(=O)(=O)c1ccc(C(=O)OCC(=O)NC(=O)NC2CCCCC2)cc1[N+](=O)[O-]", "Potency": "12.7 µM (active)"},
      {"compound": "COc1cccc(CNC(=O)COC(=O)c2ccc(S(C)(=O)=O)c([N+](=O)[O-])c2)c1", "Potency": "21.5 µM (active)"},
      {"compound": "CC(=O)N1CCN(C(=O)COC(=O)c2ccc([S+](C)(=O)[O-])c([N+](=O)[O-])c2)CC1", "outcome": "inactive"},
      {"compound": "Cc1ccccc1NC(=O)COC(=O)c1ccc(S(C)(=O)=O)c([N+](=O)[O-])c1", "Potency": "22.9 µM (active)"},
      {"compound": "CN1CCN(C(=O)COC(=O)c2ccc(S(C)(=O)=O)c([N+](=O)[O-])c2)CC1", "Potency": "33.9 µM (active)"},
      {"compound": "CS(=O)(=O)c1ccc(-c2nnc(-c3ccccc3)o2)cc1[N+](=O)[O-]", "Potency": "15.7 µM (active)"},
      {"compound": "CCN1CCN(C(=O)COC(=O)c2ccc(S(C)(=O)=O)c([N+](=O)[O-])c2)C(C)C1", "note": "(centres undefined)", "Potency": "23.5 µM (active)"},
      {"compound": "CCN(CC)C(=O)COC(=O)c1ccc(S(C)(=O)=O)c([N+](=O)[O-])c1", "Potency": "16.8 µM (active)"},
      {"compound": "O=C(COC(=O)c1ccc2ncsc2c1)NC(=O)C1CCCCC1", "outcome": "inactive"},
      {"compound": "Cc1cc(C(=O)OCC(=O)NC(=O)C2CCCCC2)ccc1[N+](=O)[O-]", "outcome": "inactive"},
      {"compound": "Cc1ccc(F)cc1NC(=O)COC(=O)c1ccc(S(C)(=O)=O)c([N+](=O)[O-])c1", "Potency": "17.9 µM (active)"},
      {"compound": "O=C(COC(=O)c1cc([N+](=O)[O-])ccc1Cl)NC1C2CC3CC(C2)CC1C3", "note": "(centres undefined)", "outcome": "inactive"},
      {"compound": "CS(=O)(=O)c1ccc(C(=O)OCC(=O)N2Cc3ccccc3C2)cc1[N+](=O)[O-]", "Potency": "12.6 µM (active)"},
      {"compound": "C[S+](=O)([O-])c1ccc(C(=O)OCC(=O)N2CCNC(=O)C2)cc1[N+](=O)[O-]", "outcome": "inactive"},
      {"compound": "O=C(COC(=O)c1ccc(C(F)(F)F)cc1)NC(=O)C1CCCCC1", "outcome": "inactive"}
    ]}
  ]
}
